# According to the supplement of paper PMC10503962:
# Test system: Trichuris muris adult worms
# Assay: mean motility score (Paragon pixel variance) of adult worms (arbitrary units); higher = more motile worms, i.e. less anthelmintic effect; extreme values may be limits of the assay
# Conditions: 100 µM; 24 h
# Summary of the method: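 Motility score was obtained through Paragon pixel-variance analysis and averaged across replicate wells. To generate it, single adult Trichuris muris worms taken from infected NOD SCID mice were kept for 24 h at 37°C and 5% CO2 in 96-well plates, each well holding 100 μL RPMI-1640 plus antibiotics and drug at 100 μM (1% v/v DMSO). The plates were then recorded on an automated phenotyping platform (200 frames, 100 ms apart).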
row,SMILES,mean motility score
1,CN(C)c1nc(N(C)C)nc(N(C)C)n1 [altretamine],3430
2,CCN(Cc1ccncc1)C(=O)C(CO)c1ccccc1 (stereo not drawn) [tropicamide],2030
3,C[C@@H]1C[C@H]2[C@@H]3CCC4=CC(=O)C=C[C@]4(C)[C@@]3(F)[C@@H](O)C[C@]2(C)[C@@]1(O)C(=O)CO [dexamethasone],1780
4,Cc1[nH]c(/C=C2\C(=O)Nc3ccccc32)c(C)c1CCC(=O)O [orantinib],3560
5,C[C@H](CS)C(=O)N1CCC[C@H]1C(=O)O [captopril],3330
6,Nc1ccc(S(N)(=O)=O)cc1 [sulfanilamide],2370
7,CC(=O)O [acetic acid],2710
8,Cc1onc(-c2ccccc2)c1-c1ccc(S(N)(=O)=O)cc1 [valdecoxib],3610
9,O=c1[nH]c(=O)n([C@H]2C[C@H](O)[C@@H](CO)O2)cc1F [floxuridine],2280
10,NCC[C@H](O)C(=O)N[C@@H]1C[C@H](N)[C@@H](O[C@H]2O[C@H](CN)[C@@H](O)[C@H](O)[C@H]2O)[C@H](O)[C@H]1O[C@H]1O[C@H](CO)[C@@H](O)[C@H](N)[C@H]1O.O=S(=O)(O)O [amikacin sulfate],3880
11,Clc1cc(Cl)c(OCC#CI)cc1Cl [haloprogin],2180
12,CC(C)[C@H](N)C(=O)OCCOCn1cnc2c(=O)nc(N)[nH]c21.Cl [valacyclovir hydrochloride],4300
13,COc1cc2nccc(Oc3ccc(NC(=O)C4(C(=O)Nc5ccc(F)cc5)CC4)cc3)c2cc1OC [cabozantinib],3950
14,O=C1NC(=O)C(c2ccccc2)(c2ccccc2)N1 [phenytoin],2510
15,COc1ccc(/C=C/C(=O)Nc2ccccc2C(=O)O)cc1OC [tranilast],1720
16,CC(=O)OC(C)C[N+](C)(C)C.[Cl-] (stereo not drawn) [methacholine chloride],2220
17,CCN[C@H]1C[C@H](C)S(=O)(=O)c2sc(S(N)(=O)=O)cc21 [dorzolamide],2540
18,O=C(O)c1ccc2ccccc2c1O.OCc1cc(C(O)CNCCCCCCOCCCCc2ccccc2)ccc1O (stereo not drawn) [salmeterol xinafoate],0
19,CN(C)CCCOc1nn(Cc2ccccc2)c2ccccc12.Cl [benzydamine hydrochloride],3530

row,SMILES,mean motility score
1,CCCCOc1cc(C(=O)NCCN(CC)CC)c2ccccc2n1 [dibucaine],2070
2,Cl.O=C1CC2(CCCC2)CC(=O)N1CCCCN1CCN(c2ncccn2)CC1 [buspirone hydrochloride],4250
3,NCCS [cysteamine],2360
4,OCC(O)CO [glycerin],3460
5,COc1c(C)c2c(c(O)c1C/C=C(\C)CCC(=O)O)C(=O)OC2 [mycophenolic acid],2100
6,COc1ccc(C(Cl)=C(c2ccc(OC)cc2)c2ccc(OC)cc2)cc1 [chlorotrianisene],2530
7,Cc1cc(Nc2ncc(Cl)c(Nc3ccccc3S(=O)(=O)C(C)C)n2)c(OC(C)C)cc1C1CCNCC1 [ceritinib],1.33
8,CC(=O)Nc1c(I)c(NC(C)=O)c(I)c(C(=O)O)c1I [diatrizoic acid],1110
9,COc1cc2c(Nc3ccc(Br)cc3F)ncnc2cc1OCC1CCN(C)CC1 [vandetanib],0
10,N#CC[C@H](C1CCCC1)n1cc(-c2ncnc3[nH]ccc23)cn1 [ruxolitinib],3070
11,CN1C(C(=O)Nc2ccccn2)=C(O)c2ccccc2S1(=O)=O [piroxicam],2510
12,COC(=O)CCC(=O)CN.Cl [methyl aminolevulinate hydrochloride],2550
13,C#C[C@]1(O)CC[C@H]2[C@@H]3CCC4=CC(=O)CC[C@@H]4[C@H]3CC[C@@]21CC [levonorgestrel],3390
14,N=C(NCCCCCCNC(=N)NC(=N)Nc1ccc(Cl)cc1)NC(=N)Nc1ccc(Cl)cc1 [chlorhexidine],320
15,CCc1ccc(CCOc2ccc(CC3SC(=O)NC3=O)cc2)nc1 (stereo not drawn) [pioglitazone],0
16,Cc1ccc(S(=O)(=O)NC(=O)NN2CCCCCC2)cc1 [tolazamide],4090
17,COC(=O)[C@H](c1ccccc1Cl)N1CCc2sccc2C1 [clopidogrel],2110
18,Cc1cc2cc3c(C)cc(=O)oc3c(C)c2o1 [trioxsalen],2070
19,O=C(CCCCCCC(=O)Nc1ccccc1)NO [vorinostat],1260
